Measurements reported in PubChem BioAssay (Tox21).
Results filed as inconclusive are left out. Activity calls are given as the source filed them. Unless noted, calls come from the whole dose curve; as a rule, active = well fitted curve in the direction sought with a large enough effect in the repeat runs; inconclusive = weak or mixed curves; inactive = no such curve, though single readings can be large; an effect the other way counts as inactive or inconclusive.

Legend:
[1] = qHTS assay to identify small molecule agonists of the estrogen receptor alpha (ER-alpha) signaling pathway in the presence of an antagonist - cell viability counter screen (AID 1259386);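 note: cells exposed to compounds for 22 h at 37 °C before the viability read; nearly all actives have a fitted effect of over 30% in size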; note: potency is the fitted concentration of half-maximal effect
Outline: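 ICI-182,780 at 10.0nM final accompanies the compound titration (15 concentrations, 22hr, 37C) on VM7Luc4E2 cells. The CellTiter-Fluor fluorescence readout runs in the same wells as the luciferase assay.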

[2] = molecular target: Progesterone receptor (Homo sapiens) (UniProt P06401); experiment: qHTS assay to identify small molecule agonists of the progesterone receptor (PR) signaling pathway (AID 1346784; calls by dose curve; note: nearly all actives have a fitted effect of over 30% in size)
Outline: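 HEK 293T PR-UAS-bla reporter cells, 2% charcoal-stripped FBS; 6 hr settle at 37C/5% CO2, compound (DMSO) 16 hr, LiveBLAzer B/G FRET substrate 2 hr RT, fluorescence intensity read.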

[3] = qHTS assay to identify small molecule agonists of the progesterone receptor (PR) signaling pathway - cell viability counter screen (AID 1346799; calls by dose curve; note: nearly all actives have a fitted effect of over 45% in size; note: potency is the fitted concentration of half-maximal effect)
Outline: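 HEK293T PR-UAS-bla, 3,000 cells/well, 2% charcoal-stripped FBS; 6 h settle, compound 16 h at 37C/5% CO2; LiveBLAzer 2 h RT, then CellTiter-Glo 30 min RT, luminescence read.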

[4] = qHTS assay to identify small molecule agonists of the TGF-beta/Smad signaling pathway - cell viability counter screen (AID 1346829); note: top concentration of the series differs between compounds; nearly all actives have a fitted effect of over 45% in size
Outline: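 Tox21 qHTS format: SBE-bla HEK 293T cells treated with DMSO-dissolved compounds for 5 hr; CellTiter-Glo luminescence after 30 min at room temperature.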

[5] = qHTS assay to identify small molecule agonists of the TGF-beta/Smad signaling pathway (AID 1346859; active = well fitted activation curve with a large enough effect in the signal ratio in the repeat runs, not every such curve was filed as active; the % refers to the signal ratio; note: series mostly up to about 77 µM)
Outline: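 Read-out: fluorescence at 460 and 530 nm (405 nm excitation) after a 2 hr room-temperature incubation with beta-lactamase FRET substrate. SBE-bla HEK 293T cells had been treated with test compounds for 5 hr at 37 C.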

[6] = molecular target: Thyrotropin-releasing hormone receptor (Homo sapiens) (UniProt P34981); experiment: qHTS assay to identify small molecule agonists of the thyrotropin-releasing hormone receptor (TRHR) signaling pathway (AID 1346891; calls by dose curve;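 note: HEK293 cells expressing TRHR with calcium dye readout; series mostly up to about 58 µM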)
Outline: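 HEK293/TRHR cells, 1500 per well, 18 h 37 °C; Ca dye 2 h 37 °C; pin-tool compound addition (agonist mode); kinetic fluorescence 3 min, 1 s reads; 15 concentrations, triplicate.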

[7] = Human pregnane X receptor (PXR) small molecule agonists, qHTS cell viability counter screen (AID 1346977); note: nearly all actives have a fitted effect of over 50% in size; note: potency is the fitted concentration of half-maximal effect
Outline: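 Fluorescence read-out (CellTiter-Fluor) of viability in PXR-Luc HepG2 cells, multiplexed with the luciferase agonist read. Compounds in DMSO added after 5hr plating; 24hr total exposure at 37C, 5% CO2.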

[8] = Caspase-3/7 induction in HepG2 cells by small molecules, qHTS assay (AID 1346978); note: nearly all actives have a fitted effect of over 15% in size
Outline: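 Caspase-3/7 induction was measured by Caspase-Glo 3/7 luminescence (30 min, room temperature) after a 17 hr compound exposure of wild-type HepG2 cells seeded at 2,000 per well and pre-incubated 5 hr.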

[9] = Caspase-3/7 induction in CHO-K1 cells by small molecules, qHTS assay (AID 1346980); note: nearly all actives have a fitted effect of over 15% in size
Outline: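 Luminescent Caspase-Glo 3/7 read (30min, room temperature) quantified apoptosis induction. Cells were wild-type CHO-K1, treated with compound for 17hr at 37 C and 5% CO2.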

[10] = molecular target: Nuclear receptor subfamily 1 group I member 2 (Homo sapiens) (UniProt O75469); experiment: Human pregnane X receptor (PXR) small molecule agonists, qHTS assay (AID 1346982); note: nearly all actives have a fitted effect of over 35% in size; note: potency is the fitted concentration of half-maximal effect
Outline: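 We seeded PXR-Luc HepG2 cells in assay medium containing 5% charcoal-stripped FBS, added compounds 5 hr later, incubated 24 hr, and read luminescence with ONE-Glo reagent.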

[11] = molecular target: Acetylcholinesterase (Homo sapiens) (UniProt P22303); experiment: Acetylcholinesterase (AChE) small molecule antagonists: colormetric cell-based qHTS assay (AID 1347395; calls by dose curve; note: nearly all actives have a fitted effect of over 30% in size)
Outline: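 SH-SY5Y cells; cpd 30 min 37 C; + DTNB/acetylthiocholine, 90 min 37 C; colorimetric thiocholine read; qHTS.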

[12] = molecular target: Acetylcholinesterase (Homo sapiens) (UniProt P22303); experiment: Acetylcholinesterase (AChE) small molecule antagonists: enzyme-based qHTS assay (AID 1347397; calls by dose curve; note: nearly all actives have a fitted effect of over 55% in size); conditions: Potency: AChE enzyme activity inhibition
Outline: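 Absorbance-based detection of thiocholine with DTNB served as the read-out. Recombinant human AChE was exposed to compound for 30 min at RT before a 10 min RT incubation with acetylthiocholine.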

[13] = qHTS assay to identify small molecule antagonists of the TGF-beta/Smad signaling pathway - cell viability counter screen (AID 1346824); note: nearly all actives have a fitted effect of over 50% in size
Outline: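 Cytotoxicity counter-screen run in the same wells as the beta-lactamase Smad reporter read: CellTiter-Glo luminescence after 30 min at room temperature. HEK 293T SBE-bla cells had 5 hr compound exposure at 37 C with TGF-beta1 (0.25 ng/mL stock).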

[14] = Caspase-3/7 induction in CHO-K1 cells by small molecules, qHTS cell viability counter screen (AID 1346979); note: nearly all actives have a fitted effect of over 35% in size; note: potency is the fitted concentration of half-maximal effect
Outline: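 CHO-K1 wt, 1,500 cells/well; 5hr pre-incubation 37C/5% CO2; compound pin transfer (DMSO); 16hr exposure; CellTiter-Fluor added, 1hr, fluorescence read.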

[15] = molecular target: Progesterone receptor (Homo sapiens) (UniProt P06401); experiment: qHTS assay to identify small molecule antagonists of the progesterone receptor (PR) signaling pathway (AID 1346795; active = well fitted inhibition curve with a large enough effect in the signal ratio in the repeat runs, not every such curve was filed as active; the % refers to the signal ratio)
Outline: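 Beta-lactamase reporter, HEK293T PR-UAS-bla line; 2% charcoal-stripped FBS; 6 hr pre-incubation, 37C/5% CO2. Compound + R5020 1 nM final, 16 hr. LiveBLAzer B/G FRET substrate, 2 hr RT; fluorescence intensity read.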

[16] = qHTS assay to identify small molecule antagonists of the progesterone receptor (PR) signaling pathway - cell viability counter screen (AID 1346798); note: series mostly up to about 92 µM; nearly all actives have a fitted effect of over 50% in size
Outline: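 Luminescence readout (CellTiter-Glo, 30 min, RT) of viability in PR-UAS-bla HEK293T cells exposed to compound and R5020 agonist for 16 hr at 37C, 5% CO2; run in the same wells as the beta-lactamase reporter read.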

[17] = molecular target: Thyrotropin-releasing hormone receptor (Homo sapiens) (UniProt P34981); experiment: qHTS assay to identify small molecule antagonists of the thyrotropin-releasing hormone receptor (TRHR) signaling pathway (AID 1346877; active = well fitted inhibition curve with a large enough effect in the repeat runs, not every such curve was filed as active; note: series mostly up to about 51 µM)
Outline: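 Screening used HEK293 cells engineered with TRHR, with a brief 5 min room-temperature compound exposure preceding addition of TRH to 1 nM. The read-out was kinetic calcium-dye fluorescence, concentration-response from 15 doses in triplicate.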

[18] = Caspase-3/7 induction in HepG2 cells by small molecules, qHTS cell viability counter screen (AID 1346981); note: nearly all actives have a fitted effect of over 30% in size; note: potency is the fitted concentration of half-maximal effect
Outline: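 Multiplexed with the caspase-3/7 assay: HepG2 cells, 16 hr compound treatment, CellTiter-Fluor viability detection by fluorescence.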

[19] = molecular target: Nuclear receptor subfamily 1 group I member 2 (Rattus norvegicus) (UniProt Q9R1A7); experiment: Rat pregnane X receptor (rPXR) activation by small molecules, qHTS assay (AID 1346983); conditions: rPXR luciferase reporter cells, One-Glo luminescence, 24 h; max activation: active compounds read high; note: nearly all actives have a fitted effect of over 20% in size; note: potency is the fitted concentration of half-maximal effect
Outline: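 Luminescent readout (One-Glo luciferase, 30 min room temperature) followed 24 hr compound treatment at 37 C of rPXR cells plated 2,000 per well and preincubated 5hr; qHTS format with compounds delivered in DMSO.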

[20] = molecular target: Nuclear receptor subfamily 1 group I member 2 (Homo sapiens) (UniProt O75469); experiment: Human pregnane X receptor (PXR) activation by small molecules, qHTS assay (AID 1346985); note: nearly all actives have a fitted effect of over 40% in size; note: potency is the fitted concentration of half-maximal effect
Outline: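 DPX-2 cells (HepG2 co-transfected with a PXR response element and a CYP3A4-promoter luciferase construct) were seeded at 2,000 per well, rested 5 hr at 37C, then exposed to DMSO-dissolved compounds for 24 hr. Activation was read as luciferase luminescence.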
% is set by controls: 0 for no effect and ±100 for the full control effect.

Thyrotropin-releasing hormone receptor (Homo sapiens), sequence (P34981 whole entry, looked up): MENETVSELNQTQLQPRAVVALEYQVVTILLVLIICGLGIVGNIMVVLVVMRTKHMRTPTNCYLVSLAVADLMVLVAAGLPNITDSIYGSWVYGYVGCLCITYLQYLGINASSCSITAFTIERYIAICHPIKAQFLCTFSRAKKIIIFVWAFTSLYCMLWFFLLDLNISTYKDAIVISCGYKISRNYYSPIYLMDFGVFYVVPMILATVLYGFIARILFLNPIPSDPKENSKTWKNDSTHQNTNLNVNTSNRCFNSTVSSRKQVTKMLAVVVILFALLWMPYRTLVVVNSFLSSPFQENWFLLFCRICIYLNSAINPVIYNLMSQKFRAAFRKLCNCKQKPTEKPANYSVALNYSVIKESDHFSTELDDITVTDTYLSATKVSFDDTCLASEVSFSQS
Nuclear receptor subfamily 1 group I member 2 (Homo sapiens), sequence (O75469 whole entry, looked up): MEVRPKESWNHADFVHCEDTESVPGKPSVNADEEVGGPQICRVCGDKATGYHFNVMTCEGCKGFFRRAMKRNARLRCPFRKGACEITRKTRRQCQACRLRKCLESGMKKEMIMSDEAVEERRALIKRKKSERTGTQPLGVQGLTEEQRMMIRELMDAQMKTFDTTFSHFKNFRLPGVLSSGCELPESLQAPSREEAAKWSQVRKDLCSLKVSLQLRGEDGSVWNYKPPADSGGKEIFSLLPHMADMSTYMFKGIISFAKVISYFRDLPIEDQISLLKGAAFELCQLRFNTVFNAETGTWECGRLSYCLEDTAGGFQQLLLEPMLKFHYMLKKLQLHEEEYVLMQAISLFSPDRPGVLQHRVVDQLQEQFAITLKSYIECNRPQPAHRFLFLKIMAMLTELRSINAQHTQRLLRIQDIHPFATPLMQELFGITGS
Acetylcholinesterase (Homo sapiens), sequence (P22303 whole entry, looked up): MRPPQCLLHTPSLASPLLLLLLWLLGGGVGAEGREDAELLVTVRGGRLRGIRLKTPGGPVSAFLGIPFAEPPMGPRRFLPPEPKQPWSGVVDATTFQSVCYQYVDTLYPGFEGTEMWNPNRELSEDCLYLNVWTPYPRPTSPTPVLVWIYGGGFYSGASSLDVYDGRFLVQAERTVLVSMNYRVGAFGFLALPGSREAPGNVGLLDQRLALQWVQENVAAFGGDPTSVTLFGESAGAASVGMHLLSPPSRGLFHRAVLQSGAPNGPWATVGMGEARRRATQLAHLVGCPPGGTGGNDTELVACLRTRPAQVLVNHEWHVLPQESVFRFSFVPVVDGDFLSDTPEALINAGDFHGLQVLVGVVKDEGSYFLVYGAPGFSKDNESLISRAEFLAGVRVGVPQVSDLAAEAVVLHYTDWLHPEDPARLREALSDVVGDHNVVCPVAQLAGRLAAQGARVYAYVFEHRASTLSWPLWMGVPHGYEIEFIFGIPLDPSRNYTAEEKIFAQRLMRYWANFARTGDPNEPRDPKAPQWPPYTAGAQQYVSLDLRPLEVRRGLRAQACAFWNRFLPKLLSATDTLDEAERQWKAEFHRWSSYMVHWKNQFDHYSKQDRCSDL
Progesterone receptor (Homo sapiens), sequence (P06401 whole entry, looked up): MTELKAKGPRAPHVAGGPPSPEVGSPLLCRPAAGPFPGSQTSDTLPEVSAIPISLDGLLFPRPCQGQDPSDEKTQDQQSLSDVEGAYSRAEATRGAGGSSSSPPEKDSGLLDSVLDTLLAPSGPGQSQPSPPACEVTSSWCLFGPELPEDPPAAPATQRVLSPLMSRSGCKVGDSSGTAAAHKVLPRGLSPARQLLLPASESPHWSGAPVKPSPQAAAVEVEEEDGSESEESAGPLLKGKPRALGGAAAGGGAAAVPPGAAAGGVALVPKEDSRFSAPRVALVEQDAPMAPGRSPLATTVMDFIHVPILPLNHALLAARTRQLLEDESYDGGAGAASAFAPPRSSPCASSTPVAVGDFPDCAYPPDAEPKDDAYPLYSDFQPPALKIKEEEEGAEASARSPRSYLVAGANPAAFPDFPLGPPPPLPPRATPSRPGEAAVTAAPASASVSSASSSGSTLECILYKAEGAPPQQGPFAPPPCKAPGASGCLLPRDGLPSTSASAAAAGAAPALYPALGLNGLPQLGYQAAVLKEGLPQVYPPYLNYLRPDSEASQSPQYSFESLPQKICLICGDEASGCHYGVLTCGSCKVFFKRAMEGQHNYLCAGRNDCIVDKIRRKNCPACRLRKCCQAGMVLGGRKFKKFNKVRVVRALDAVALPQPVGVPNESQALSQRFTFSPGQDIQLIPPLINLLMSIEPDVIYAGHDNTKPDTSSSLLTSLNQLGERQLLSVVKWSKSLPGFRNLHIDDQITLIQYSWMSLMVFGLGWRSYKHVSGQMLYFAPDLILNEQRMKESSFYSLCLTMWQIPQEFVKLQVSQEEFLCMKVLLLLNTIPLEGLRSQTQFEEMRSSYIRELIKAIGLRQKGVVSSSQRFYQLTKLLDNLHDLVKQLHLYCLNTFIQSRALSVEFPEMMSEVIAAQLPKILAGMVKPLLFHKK
Nuclear receptor subfamily 1 group I member 2 (Rattus norvegicus), sequence (Q9R1A7 whole entry, looked up): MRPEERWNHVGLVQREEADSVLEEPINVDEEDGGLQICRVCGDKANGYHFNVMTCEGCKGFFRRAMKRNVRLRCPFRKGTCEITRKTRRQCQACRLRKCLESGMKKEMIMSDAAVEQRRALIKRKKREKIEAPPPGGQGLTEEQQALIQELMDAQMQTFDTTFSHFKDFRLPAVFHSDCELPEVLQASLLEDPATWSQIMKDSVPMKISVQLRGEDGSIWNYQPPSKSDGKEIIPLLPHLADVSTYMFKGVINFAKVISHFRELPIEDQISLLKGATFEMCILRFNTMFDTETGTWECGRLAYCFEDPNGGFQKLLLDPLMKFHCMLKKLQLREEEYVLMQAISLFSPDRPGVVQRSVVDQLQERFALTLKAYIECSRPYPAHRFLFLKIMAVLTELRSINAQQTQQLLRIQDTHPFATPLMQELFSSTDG

c1cc2ccc3cccc4ccc(c1)c2c34
active: Potency [3] 28.6 µM | Potency [10] 25.5 µM
inactive: Potency [1] | Potency [2] | Potency [4] | outcome [5] | Potency [6] | Potency [7] | Potency [8] | Potency [9] | Potency [11] | Potency [12]

O=S(=O)(O)C(F)(F)C(F)(F)C(F)(F)C(F)(F)F
inactive: Potency [1] | Potency [2] | Potency [13] | Potency [4] | outcome [5] | Potency [8] | Potency [9] | Potency [10] | Potency [11] | Potency [12]
active: Potency [14] 54.5 µM

O=C(O)CC(Cl)C(=O)O (configuration not stated)
inactive: Potency [1] | Potency [15] | Potency [16] | Potency [3] | Potency [13] | Potency [4] | outcome [5] | Potency [17] | Potency [6] | Potency [7] | Potency [8] | Potency [14] | Potency [9] | Potency [18] | Potency [10] | Potency [11] | Potency [12]

O=C(N[C@H](c1ccccc1)[C@@H]1CN2CCC1CC2)c1c(Cl)ccc(C(F)(F)F)c1Cl
inactive: Potency [1] | Potency [2] | Potency [13] | Potency [4] | Potency [8] | Potency [9] | Potency [10]
active: Potency [7] 49.3 µM | Potency [14] 78.1 µM | Potency [18] 55.3 µM

N#CCC#N
active: Potency [14] 30.6 µM
inactive: Potency [1] | Potency [2] | Potency [3] | Potency [13] | Potency [4] | outcome [5] | Potency [6] | Potency [8] | Potency [9] | Potency [11] | Potency [12]

CCCC(=O)Cl
inactive: Potency [1] | Potency [2] | Potency [3] | Potency [13] | Potency [4] | outcome [5] | Potency [17] | Potency [6] | Potency [7] | Potency [8] | Potency [14] | Potency [9] | Potency [18] | Potency [10] | Potency [11] | Potency [12]

Oc1ccc(Cl)c(Cl)c1Cl
inactive: Potency [1] | Potency [2] | Potency [13] | Potency [4] | outcome [5] | Potency [17] | Potency [6] | Potency [9] | Potency [11] | Potency [12]
active: Potency [10] 63.4 µM

O=C1c2ccccc2C(=O)C1C(=O)C(c1ccccc1)c1ccccc1
inactive: Potency [1] | Potency [2] | Potency [3] | Potency [13] | Potency [4] | outcome [5] | Potency [17] | Potency [6] | Potency [7] | Potency [8] | Potency [9] | max activation [19] -0.238% | Potency [20] | Potency [11] | Potency [12]

O=C1CN=C(c2ccccc2)c2cc(Cl)ccc2N1CC1CC1
inactive: Potency [1] | Potency [2] | Potency [13] | Potency [4] | outcome [5] | Potency [17] | Potency [6] | Potency [7] | Potency [8] | Potency [9] | Potency [18] | Potency [11]
active: Potency [10] 25.5 µM | Potency [19] 11.2 µM | Potency [20] 2 µM

C=CCC1([C@H](C)CCC)C(=O)NC(=O)NC1=O
inactive: Potency [1] | Potency [15] | Potency [16] | Potency [3] | Potency [13] | Potency [4] | outcome [5] | Potency [17] | Potency [6] | Potency [7] | Potency [8] | Potency [14] | Potency [9] | Potency [18] | Potency [10] | Potency [11] | Potency [12]

O=[N+]([O-])c1ccccc1CCl
inactive: Potency [1] | Potency [2] | Potency [3] | Potency [13] | Potency [4] | outcome [5] | Potency [6] | Potency [7] | Potency [8] | Potency [14] | Potency [9] | Potency [18] | Potency [11] | Potency [12]
active: Potency [10] 0.0039 µM

CCCCN=C=O
inactive: Potency [1] | Potency [2] | Potency [3] | Potency [13] | Potency [4] | outcome [5] | Potency [6] | Potency [7] | Potency [8] | Potency [14] | Potency [9] | Potency [18] | Potency [10] | Potency [11] | Potency [12]

CO/C=C(/C(=O)OC)c1ccccc1COc1cccc(C(F)(F)F)n1
active: Potency [1] 8.63 µM | Potency [7] 1.93 µM | Potency [14] 0.385 µM | Potency [10] 34.3 µM
inactive: Potency [2] | Potency [13] | Potency [4] | outcome [5] | Potency [17] | Potency [6] | Potency [8] | Potency [9] | Potency [11] | Potency [12]

Sc1ccccc1Cl
inactive: Potency [1] | Potency [15] | Potency [16] | Potency [3] | Potency [13] | Potency [4] | outcome [5] | Potency [17] | Potency [6] | Potency [7] | Potency [8] | Potency [14] | Potency [9] | Potency [18] | Potency [10] | Potency [11] | Potency [12]
